Assay outcomes: PubChem BioAssay, National Center for Advancing Translational Sciences (NCATS)
BAZ2B block: qHTS Assay for Inhibitors of BAZ2B. AlphaScreen BAZ2B-H3K14Ac peptide displacement. 4.4% of 360,000 active. Potency, µM (top dose mostly 114 µM), inactives show top-dose activity change, negative = inhibition, most hits filed as inhibitors. Bromodomain adjacent to zinc finger domain protein 2B (Homo sapiens), Q9UIF8; also: % is scaled to controls: 0 for no effect and ±100 for the full control effect; nearly all actives have a fitted effect of over 60% in size
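AlphaScreen displacement of biotin-H3(5-23)K14Ac peptide (50 nM final) from BAZ2B (50 nM final) in PBS pH 7.4, 0.01% Tween-20; complex preformed 30 min RT, then compounds (top 110 uM) 30 min RT, beads 20 min dark.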
JMJD2A Tudor inh: qHTS Assay for Inhibitors of JMJD2A-Tudor Domain; Potency, µM (top dose mostly 114 µM), for inactives: at the top dose activity change, negative = inhibition, most hits filed as inhibitors; AlphaScreen JMJD2A-Tudor / H3K4me3 peptide binding; Lysine-specific demethylase 4A (Homo sapiens), O75164; 4.4% of 390,000 active; also: % is scaled to controls: 0 for no effect and ±100 for the full control effect; nearly all actives have a fitted effect of over 50% in size
HP1b binding inh: HTS for Inhibitors of HP1-beta Chromodomain Interactions with Methylated Histone Tails; 0.56% of 390,000 active; Potency, µM (titrated, usually from 114 µM), inactives show at the top dose activity change, negative = inhibition, hits mostly inhibitors; AlphaScreen HP1-beta / biotin-H3K9me3 peptide binding; also: nearly all actives have a fitted effect of over 70% in size
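HP1-beta protein (50 nM final) preincubated 30 min at room temperature with biotinylated H3(1-18)K9me3 peptide (50 nM) in PBS pH 7.4, 0.01% Tween-20, then compound added for 30 min. AlphaScreen streptavidin donor/nickel chelate acceptor beads (10 ug/mL final), 30 min dark, luminescence read.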
Sfp inh: qHTS Assay for Inhibitors of Bacillus subtilis Sfp phosphopantetheinyl transferase (PPTase); 4'-phosphopantetheinyl transferase ffp (Bacillus subtilis), Q9F4F7; Biochemical Sfp PPTase activity, qHTS; Potency, µM, for the others: largest response in the series, negative = inhibition, actives largely listed as inhibitors; 3.5% of 310,000 active;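 also: the enzyme is Sfp with the accession as filed and its product quenches rhodamine fluorescence; 0% = enzyme reaction without inhibitor and -100% = no enzyme wells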
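Compounds were incubated with enzyme (final 15 nM) for 15 min at room temperature before substrate addition started the reaction. Fluorescence at 525 nm excitation, 598 nm emission was recorded immediately and after 30 minutes.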
PLK1 PBD inh: qHTS for Inhibitors of PLK1-PDB (polo-like kinase 1 - polo-box domain): Primary Screen | Plk1 PBD binding of FITC phosphopeptide, fluorescence polarization | Potency, µM, without a hit: max response, negative = inhibition, most hits filed as inhibitors | 2.8% of 360,000 active | AID 720504, 2013; also: series mostly up to about 57 µM; % is scaled to controls: 0 for no effect and ±100 for the full control effect; nearly all actives have a fitted effect of over 65% in size
Target sequence (P53350 whole entry, looked up, the tested form may be a part): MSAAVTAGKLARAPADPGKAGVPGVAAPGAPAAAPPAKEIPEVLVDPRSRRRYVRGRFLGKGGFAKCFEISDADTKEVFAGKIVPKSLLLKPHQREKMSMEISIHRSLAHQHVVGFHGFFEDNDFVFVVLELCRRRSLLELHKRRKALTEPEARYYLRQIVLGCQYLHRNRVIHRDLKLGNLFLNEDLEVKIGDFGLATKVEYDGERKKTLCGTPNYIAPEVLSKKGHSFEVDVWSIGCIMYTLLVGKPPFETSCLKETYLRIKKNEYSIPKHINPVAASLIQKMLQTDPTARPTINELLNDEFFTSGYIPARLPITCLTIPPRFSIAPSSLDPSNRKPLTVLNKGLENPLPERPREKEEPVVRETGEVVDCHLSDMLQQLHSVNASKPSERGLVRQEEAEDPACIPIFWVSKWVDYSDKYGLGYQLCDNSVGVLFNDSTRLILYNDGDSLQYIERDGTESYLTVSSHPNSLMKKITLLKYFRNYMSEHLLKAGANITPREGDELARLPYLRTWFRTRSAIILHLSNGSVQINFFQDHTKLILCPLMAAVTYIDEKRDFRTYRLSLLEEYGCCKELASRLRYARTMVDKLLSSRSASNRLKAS
G9a inh: qHTS Assay for Inhibitors of Histone Lysine Methyltransferase G9a | G9a H3K9 monomethylation, AlphaScreen, 2 h | Potency, µM (titrated, usually from 102 µM), for inactives: at the top dose activity, negative = inhibition, hits mostly inhibitors | Histone-lysine N-methyltransferase EHMT2 (Homo sapiens), Q96KQ7 | 8.8% of 350,000 active; also: % is scaled to controls: 0 for no effect and ±100 for the full control effect; nearly all actives have a fitted effect of over 75% in size
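G9a (20 nM) was preincubated 15 min with compound, then reacted 2 h at room temperature with 500 nM biotin-H3K9 peptide and 20 µM SAM. Monomethyl-H3K9 detected by AlphaScreen using anti-H3K9me1 antibody.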
Active calls of the source: *; ? = inconclusive; · = no result given; [ ] = another dose, or the depositor's remark. Compounds with a hit are over-represented: about 12% of the library has one in this group of screens. Calls follow the shape of the dose curve; as a rule, active = well fitted curve in the direction sought with a large enough effect; inconclusive = small, poorly fitted or top-dose-only effect, or another doubt; inactive = no such curve, though single readings can be large; an effect the other way counts as inactive or inconclusive. Potency is read from the fitted curve at half-maximal effect.

SMILES | BAZ2B block | JMJD2A Tudor inh | HP1b binding inh | Sfp inh | PLK1 PBD inh | G9a inh
COc1ccccc1N1CCN(S(=O)(=O)c2cccs2)CC1 | 5% | -7% | 26% | 10% | -1% | 2%[59 µM]
NCCCC[C@@H]1NC(=O)[C@H](CCC(=O)O)NC(=O)c2cc([N+](=O)[O-])cc(I)c2OCC[C@@H](C(N)=O)NC1=O | ? | ? | -7% | 9% | -14% | 32µM*
CN1CCc2cc3c(cc2[C@@H]1[C@@H]1C(=O)Oc2c1ccc1c2OCO1)OCO3 | · | · | · | 5% | · | ·
CCC(C)Sc1nnc(Cc2cc(=O)[nH]c(=O)[nH]2)n1-c1ccc(F)cc1 (stereo unspecified) | 42% | -12% | 67% | ? | -13% | 40µM*
O=c1cnc2cc([N+](=O)[O-])ccc2[nH]1 | -13% | -10% | 32% | 5% | -13% | ?
COc1ccc(OC)c(S(=O)(=O)Nc2ccc(-c3ccc4nncn4n3)cc2)c1 | 0% | -1% | ? | · | 27µM* | 13µM*
COc1ccc(NC(=S)Nn2cnnc2)c(OC)c1 | ? | ? | ? | 18µM* | 21µM* | 5µM*
O=S(=O)(c1cccc(-c2n[nH]c(=S)n2-c2ccccc2Cl)c1)N1CCOCC1 | · | 22µM* | 23% | · | -23% | ·
O=C1CCC(=O)N1CNc1ccc(Oc2ccccc2)cc1 | ? | ? | 2% | 11% | -3% | ?
CC(=O)/C(=N/Nc1ccc(C)cc1)Sc1nnc(CCc2ccccc2)n1-c1ccccc1 | 2% | ? | 11% | -1% | -19% | ?
CCNc1nc(NCC)n2c(SCc3nc4ccccc4c(=O)[nH]3)nnc2n1 | -4% | -7% | 25% | 14% | -7% | 2%[12.7 µM]
CC1(C)CC(=O)C2=C(C1)NC1=C(C(=O)c3ccccc31)C2c1ccc(O)cc1 (stereo unspecified) | 40µM* | -29%[57.1 µM] | 7% | -18% | -20% | 25µM*
C=CCC1C=CC(Oc2ccc(OC)cc2)C(COC(=O)c2ccc(Br)cc2)O1 (stereo unspecified) | · | · | · | 1% | · | ·
COC(=O)c1c(NC(=S)NN2CCN(C)CC2)sc2c1CCC(C)C2 (stereo unspecified) | ? | ? | ? | ? | -8% | 45µM*
O=C(NNc1c(F)c(F)cc(F)c1F)c1ccc(Cl)nc1 | -21% | -5% | 25% | 12% | -1% | 50µM*
CCC(=O)NC(c1ccccc1Cl)c1c(O)ccc2ccccc12 (stereo unspecified) | -7% | -19% | 30% | -4% | -1% | ?
Cn1ccnc1/C(=N\NC(=O)c1ccccc1)c1cccc([N+](=O)[O-])c1 | -14% | -23% | 3% | 3% | -12% | 40µM*
O=C(O)c1ccc2c(=O)[nH]c(CCl)nc2c1 | -39% | ? | 84% | 10% | ? | 56µM*
O=C(Nc1cc([N+](=O)[O-])ccc1Cl)C(Sc1ccccc1)c1ccccc1 (stereo unspecified) | -38% | 79µM* | ? | 8% | -11% | -9%[59 µM]
Cn1cccc1/C=N/N1CCN(Cc2ccccc2Cl)CC1 | 35µM* | 50µM* | ? | 56µM* | -4% | 28µM*
CC1(C)C/C(=N\NC(=S)Nc2ccccc2F)c2cc(O)ccc2O1 | ? | 18µM* | 7.9µM* | -9% | ? | ?
O=C(OCC(=O)N1c2ccccc2Sc2ccccc21)C1CC(=O)N(Cc2ccco2)C1 (stereo unspecified) | ? | ? | -13% | -24% | -3% | 50µM*
C[C@@H]1C[C@@H]([C@@H](C)CC2CC(=O)NC(=O)C2)C(=O)[C@@H](C)C1 | · | · | · | 15% | · | 20%[59 µM]
COc1ccc2oc(C(=O)N3CCN(S(=O)(=O)c4c(C)c(C)cc(C)c4C)CC3)c(C)c2c1 | · | -23% | 38% | · | 0% | ·
CCOC(=O)[C@]12CCCC=C1N(Cc1ccc(Cl)cc1Cl)C(=O)[C@H](CC(=O)NCC1CCCCC1)C2 | · | · | · | · | 1% | ·
SMILES | BAZ2B block | JMJD2A Tudor inh | HP1b binding inh | Sfp inh | PLK1 PBD inh | G9a inh
O=C(N/N=C/c1ccc([N+](=O)[O-])o1)C1CC1 | 50µM* | ? | 24% | 10% | -14% | ?
COc1ccc(OC)c(NC(=O)Cn2cnc3onc(-c4ccc(Cl)cc4)c3c2=O)c1 | 12% | -13% | 28% | · | · | -4%[59 µM]
Cc1cccc(Cl)c1OCCN1CCCC1 | ? | 4µM* | -8% | -2% | 0% | 40µM*
CC12CCC(c3n[nH]c(=S)nc31)C2(C)C (stereo unspecified) | -11% | 20µM* | -31% | ? | -11% | 8.9µM*
CC(=O)C1=C(C)Nc2ncnn2C1c1ccccc1F (stereo unspecified) | 0% | -18% | 25% | 9% | -9% | 36%
Cc1ccc(CCC(=O)Nc2ccc(S(N)(=O)=O)cc2)o1 | 15% | -10% | 13% | 5µM* | -18% | 2.2µM*
CCc1ccc(N2CC(C(=O)OCC(=O)N(CC)c3c(N)n(Cc4ccccc4)c(=O)[nH]c3=O)CC2=O)cc1 (stereo unspecified) | · | 3% | 34% | · | 3% | ·
Nn1c(SCC(=O)NC2CCCCCC2)nnc1-c1ccco1 | · | · | · | · | -3% | ·
O=C(CN1C(=O)c2ccccc2C1=O)NN1C(=O)c2ccccc2C1=O | ? | -13% | 7% | 45µM* | -9% | ?
CCC(CO)Oc1cc(NCc2ccc(O)cc2)c2ncn(C(C)C)c2c1 (stereo unspecified) | · | ? | 10% | · | -11% | ·
CCCCOc1ccc(CNC(=O)Cc2ccc(NC(=O)N3CCCCc4ccccc43)cc2)cc1 | -19% | 79µM* | 10% | · | · | -5%[59 µM]
Cc1ccc(NC(=O)CS(=O)c2ccccc2N)c(C)c1 (stereo unspecified) | -17% | -10% | 5% | 8% | -11% | 40µM*
CCc1ccc(CN2CCN(C(=O)c3ccco3)CC2)cc1 | 32µM* | 20µM* | ? | ? | -12% | 11µM*
CC1=C(C)CS(=O)N(c2ccc(S(N)(=O)=O)cc2)C1 (stereo unspecified) | 1% | 2% | 61% | 25µM* | 1.5µM* | ?
CCCCCCN(C(=O)CCCCCN1C(=O)NC(c2ccc(-c3ccccc3)cc2)C(C(=O)OCc2ccccc2)=C1C)C(C(=O)NCCCC)c1ccc(OCC(=O)O)c(C(=O)O)c1 (stereo unspecified) | · | · | · | -2% | · | ·
COC(=O)[C@@]1(Cc2ccc(F)cc2)[C@H]2c3cc(C(=O)N4CCCC4)n(Cc4ccc(C(F)(F)F)nc4)c3C[C@H]2CN1C(=O)c1ccccc1 | ? | ? | 5% | -2% | -9% | 50µM*
CC1=CC23C(=O)C(C=C(CO)[C@@H](O)[C@]2(O)[C@H]1O)[C@H]1[C@@H](C[C@H]3C)C1(C)C (stereo partly specified) | · | · | · | -1% | · | ·
